PubChem BioAssay (NCATS)
Results filed as inconclusive are left out. The source made the active and inactive calls. Calls come from the whole dose curve; as a rule, active = well fitted cell-killing curve with a large enough effect; inconclusive = small, poorly fitted or top-dose-only effect, or effect the other way; inactive = no such curve, though single readings can be large or run the other way.

test: Viability qHTS for spleen associated tyrosine kinase inhibitor (SYKi) drug resistant MV4-11 cells (AID 1963824); settings: SYKi-resistant MV4-11 viability, CellTiter-Glo, 72 h; series mostly up to 45 µM; viability, % of control: at the top concentration; note: nearly all actives have a fitted effect of over 35% in size
Outline: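 CellTiter-Glo luminescence, read 10 min after reagent addition, reports viability after a 72 hr compound exposure. Cells are an MV4-11 line made resistant to SYK inhibition, seeded at 500 per well onto compound-containing plates.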
Potency is the fitted concentration of half-maximal effect.

Compound | viability, % of control | Potency
CC(=O)/C=C/C1(O)C(C)CC(O[C@@H]2O[C@H](CO)[C@@H](O)[C@H](O)[C@H]2O)CC1(C)C (stereo not given in full) | 82.8% [at 17.3 µM] (inactive) | –
C=CCc1ccc(OC(C)Cc2ccc(OC)c(OC)c2)c(OC)c1 (stereo not given) | – | 12.8 µM (active)
O=C(C1OC1/C=C/c1ccc2c(c1)OCO2)N1CCCCC1 (stereo not given) | 75.4% (inactive) | –
CC1CCN(C(c2ccc(F)cc2)c2ccc(C(C)C(=O)O)cc2-c2ccc(C(F)(F)F)cc2)CC1 (stereo not given) | – | 6.51 µM (active)
Cc1cc(C)cc(Oc2ccc(CNC(=O)[C@H](C)N)cc2C)c1 | – | 16.6 µM (active)
NS(=O)(=O)Nc1ncnc(OCCOc2ncc(Br)cn2)c1-c1ccc(Br)cc1 | – | 14.6 µM (active)
CCCCC1CCN(CCCN2C(=O)CCc3ccccc32)CC1 | – | 2.59 µM (active)
CC1(C)CC[C@]2(C(=O)O[C@@H]3O[C@H](CO)[C@@H](O)[C@H](O)[C@H]3O)CC[C@]3(C)C(=CCC4[C@@]5(C)CC[C@H](O[C@@H]6O[C@H](C(=O)O)[C@H](O)[C@H](O)[C@H]6O)C(C)(C)C5CC[C@]43C)[C@@H]2C1 (stereo not given in full) | – | 4.85 µM (active)
Cc1cc2sc(NC(=O)Cc3ccccc3)nc2cc1Cl | 47.9% (inactive) | –
Cc1nc2ccccc2n1Cc1ccc(Cl)cc1 | – | 0.422 µM (active)
CC1(C)C2CCC(CO[C@@H]3O[C@H](CO[C@@H]4OC[C@](O)(CO)[C@H]4O)[C@@H](O)[C@H](O)[C@H]3O)C1C2 (stereo not given in full) | 97.3% [at 17.3 µM] (inactive) | –
C=C(C)[C@@]1(O)C[C@@]2(C)C(=CC1=O)CC[C@@H](O)[C@@H]2C | 78% (inactive) | –
O=C(Nc1ccc(-n2nc(C(F)(F)F)cc2C(F)(F)F)cc1)c1ccncc1F | – | 10.3 µM (active)
O=C(OC1C=C(CO)C2C(OC3OC(CO)C(O)C(O)C3O)OC=CC12O)c1ccc(O)cc1 (stereo not given) | 91.5% [at 17.3 µM] (inactive) | –
CC(=O)N[C@H](Cc1c[nH]c2ccccc12)C(=O)OCc1cc(C(F)(F)F)cc(C(F)(F)F)c1 | – | 23.1 µM (active)
COc1cc2c(cc1OC)N1C(=O)C[C@]34C=CCN5CC[C@@H]2[C@@H](CC3)[C@]514 | – | 8.05 µM (active)
C=CC(C)(C)c1[nH]c2cc3c(cc2c1CC1NC(=O)C2CCCN2C1=O)C=CC(C)(C)O3 (stereo not given) | 68% [at 17.3 µM] (inactive) | –
CO[C@H]1O[C@@H]2O[C@@]3(C)CCC4[C@H](C)CCC([C@H]1C)[C@]42OO3 (stereo not given in full) | – | 2.91 µM (active)
Cc1ccnc(NC(=O)C(C)c2cccc(C(=O)c3ccccc3)c2)c1 (stereo not given) | – | 23.1 µM (active)
C=C1C2=CC(O)C(C)C1(C)CC/C(C)=C/CCC1(C)OC1C2=O (stereo not given) | – | 10.1 µM (active)

Compound | viability, % of control | Potency
CCCCC(CC)CN=C(N)NC(N)=NCCCCCCN=C(N)NC(N)=NCC(CC)CCCC (stereo not given) | – | 2.66 µM (active)
CO[C@H]1/C=C\O[C@@]2(C)Oc3c(C)c(O)c4c(O)c(c(/C=N\N5CCN(C6CCCC6)CC5)c(O)c4c3C2=O)NC(=O)/C(C)=C\C=C/[C@H](C)[C@H](O)[C@@H](C)[C@@H](O)[C@@H](C)[C@H](OC(C)=O)[C@@H]1C | – | 10 µM (active)
CC1=C(c2ccc(NC(=O)c3c(F)cccc3F)cc2)CN(c2nccs2)CC1 | – | 2.59 µM (active)
CS(=O)(=O)c1ccc(-c2cn3ccccc3n2)cc1 | 75.9% (inactive) | –
CCC/C=C/c1cc2c(C=O)c(O)c(CC=C(C)C)cc2o1 | – | 16.4 µM (active)
CC1OC2O[C@H]3[C@@H](OCC(O)[C@H]3O)OC(=O)C34CCC(C)(C)CC3C3=CCC5C6(C)CC(O)C(OC7OC(CO)C(O)C(O)C7O[C@@H]7OC[C@H](OC(=O)CC(C)(O)CC(=O)OC1C(OC1OCC(O)C(O)C1O)C2O)[C@@H](O)[C@H]7O)C(C)(CO)C6CCC5(C)C3(C)CC4 (stereo not given in full) | – | 7.09 µM (active)
Cc1ccc(NC(=O)C(C)C)cc1C1CCN(Cc2ccc(Oc3ccc(F)c(F)c3)cc2)CC1 | – | 4.61 µM (active)
CC(=O)O[C@@H]1CC[C@@]2(C)C(CC[C@]3(C)C2[C@H](O)C=C2[C@H]4[C@@H](C)[C@H](C)CC[C@]4(C)CC[C@]23C)[C@@]1(C)C(=O)O (stereo not given in full) | – | 7.09 µM (active)
COC(=O)CCC(=O)OC[C@]1(C)CCC[C@@]2(C)C3CC[C@]4(C)C=CC3(CCC12)C4 (stereo not given in full) | 80% [at 17.3 µM] (inactive) | –
CC(=O)Nc1cccc(-c2csc(Nc3cc(C)ccn3)n2)c1 | – | 16.4 µM (active)
C/C=C(\C)C(=O)OCC1OC(OCC2OC(OC3(CO)OC(CO)C(O)C3O)C(O)C(O)C2O)C(O)C(O)C1O (stereo not given) | 90.8% [at 17.3 µM] (inactive) | –
CC1CCC2(NC1)OC1CC3C4CC=C5CC(O[C@@H]6O[C@H](CO)[C@@H](O[C@@H]7O[C@@H](C)[C@H](O)[C@@H](O)[C@H]7O)[C@H](O)[C@H]6O[C@@H]6O[C@@H](C)[C@H](O)[C@@H](O)[C@H]6O)CCC5(C)C4CCC3(C)C1C2C (stereo not given in full) | – | 5.51 µM (active)
CC1=CC2C(CC1OC1OC(CO)C(O)C(O)C1O)C(C)CC(=O)C2C(C)C (stereo not given) | 86.7% (inactive) | –
CC(=O)O[C@@H]1[C@H](O[C@@H]2OC[C@](O)(CO)[C@H]2O)[C@@H](O[C@@H]2O[C@@H](C)[C@H](O)[C@@H](O)[C@H]2O)[C@H](OC(=O)[C@]23CCC(C)(C)C[C@H]2C2=CCC4[C@@]5(C)C[C@H](O)[C@H](O[C@@H]6O[C@H](C(=O)O)[C@@H](O)[C@H](O)[C@H]6O)[C@@](C)(C(=O)O)C5CC[C@@]4(C)[C@]2(C)CC3)O[C@@H]1C (stereo not given in full) | 107% [at 9.25 µM] (inactive) | –
O=C(OC[C@H]1O[C@H](O[C@]2(CO)O[C@H](CO)[C@@H](O)[C@@H]2O)[C@H](O)[C@@H](O)[C@@H]1O)c1ccccc1 | 93% [at 17.3 µM] (inactive) | –
CCCCCCCOc1cc2c(cc1/C(C)=C/c1ccc(C(=O)O)cc1)C(C)(C)CCS2(=O)=O | – | 11.6 µM (active)
C[C@@H]1C[C@@H]([C@@H](O)C(C)(C)O)O[C@H]2C[C@@]3(C)C(=C12)C[C@H](O)[C@H]1[C@@]2(C)CCC(=O)C(C)(C)C2CC[C@@]13C (stereo not given in full) | – | 1.26 µM (active)
COc1cccc(NCCC2(c3ccccc3)CC(C)(C)OC(C)(C)C2)c1 | 102% (inactive) | –
CCC(C)/C=C(C)/C=C/C1=CC2=C(Cl)C(=O)C(C)(OC(C)=O)C(=O)C2=CN1C1CCCCN(C(CCC(N)=O)C(=O)O)C1=O (stereo not given) | 78.7% [at 17.3 µM] (inactive) | –
CCCN(CCC)C(=O)C(CCC(=O)OCCCN1CCN(CCOC(=O)Cc2c(C)n(C(=O)c3ccc(Cl)cc3)c3ccc(OC)cc23)CC1)NC(=O)c1ccccc1 (stereo not given) | – | 20.6 µM (active)
